# Only some compounds are listed: those with a hit (about 3.4% of all), similar ones and a draw of the others.
# PLC-gamma1 inh – inhibitors of human phospholipase C gamma1 | P19174 | purified PLC-gamma1, fluorogenic substrate, fluorescence | inhibition, % at 12.2 µM | 0.84% of 370,000 active | AID 720700; in the data active = inhibition above about 9.5%
# Target sequence (P19174 whole entry, looked up): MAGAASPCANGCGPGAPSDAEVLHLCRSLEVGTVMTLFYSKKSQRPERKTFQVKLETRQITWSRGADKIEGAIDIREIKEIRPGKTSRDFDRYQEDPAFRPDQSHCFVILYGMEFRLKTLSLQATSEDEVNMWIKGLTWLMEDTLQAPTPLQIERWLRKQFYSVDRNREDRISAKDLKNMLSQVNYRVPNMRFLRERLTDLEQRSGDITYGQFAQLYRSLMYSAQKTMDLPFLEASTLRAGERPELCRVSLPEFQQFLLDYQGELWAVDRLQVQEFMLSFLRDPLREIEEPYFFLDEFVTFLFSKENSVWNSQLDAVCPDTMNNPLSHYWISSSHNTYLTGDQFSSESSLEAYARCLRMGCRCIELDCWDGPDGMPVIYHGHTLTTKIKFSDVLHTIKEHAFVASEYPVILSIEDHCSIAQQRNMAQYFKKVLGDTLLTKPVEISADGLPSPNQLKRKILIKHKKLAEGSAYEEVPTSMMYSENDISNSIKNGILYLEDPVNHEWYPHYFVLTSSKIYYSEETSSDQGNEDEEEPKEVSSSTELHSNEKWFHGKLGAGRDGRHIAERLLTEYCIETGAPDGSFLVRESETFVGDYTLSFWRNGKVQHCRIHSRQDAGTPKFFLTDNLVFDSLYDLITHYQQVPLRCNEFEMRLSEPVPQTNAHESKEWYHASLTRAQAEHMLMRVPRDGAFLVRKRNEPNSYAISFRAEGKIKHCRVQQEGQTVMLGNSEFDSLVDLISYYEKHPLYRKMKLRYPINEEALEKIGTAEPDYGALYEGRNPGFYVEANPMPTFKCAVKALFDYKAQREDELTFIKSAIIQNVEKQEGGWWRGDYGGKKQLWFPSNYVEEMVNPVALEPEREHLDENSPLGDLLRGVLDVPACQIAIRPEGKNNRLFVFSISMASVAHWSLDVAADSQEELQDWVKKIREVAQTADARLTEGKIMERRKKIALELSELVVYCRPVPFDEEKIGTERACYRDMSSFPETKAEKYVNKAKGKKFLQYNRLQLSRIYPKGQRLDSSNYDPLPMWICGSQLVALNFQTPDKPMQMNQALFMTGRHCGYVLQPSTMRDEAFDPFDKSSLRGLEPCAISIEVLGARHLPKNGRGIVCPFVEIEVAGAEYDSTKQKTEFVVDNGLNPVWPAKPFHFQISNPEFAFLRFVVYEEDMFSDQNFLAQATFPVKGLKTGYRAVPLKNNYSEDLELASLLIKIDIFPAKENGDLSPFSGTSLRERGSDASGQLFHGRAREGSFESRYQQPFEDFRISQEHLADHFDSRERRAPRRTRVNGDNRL
# PLC-beta3 inh – blocks human PLC-beta3 enzyme activity; Q01970; Purified PLC-beta3, fluorogenic substrate, fluorescence; inhibition, % at 12.2 µM; 0.18% of 370,000 active; AID 720704; in the data active = inhibition above about 11%;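 note: 0% = median of compound wells on plate and 100% = full blocker control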
# ADAM17 inh – inhibitors of human ADAM17 | P78536 | recombinant ADAM17, EDANS/DABCYL FRET peptide cleavage | inhibition, % at 6.95 µM | 0.83% of 370,000 active | AID 720648;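 active = inhibition above the mean of compounds lying between control limits plus 3 SD, set per campaign, cut at about 8.5% in these data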;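 note: 0% = DMSO-only wells as the low control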
# ADAM10 inh – ADAM10 inhibition, QFRET primary screen; AID 720582; recombinant ADAM10, EDANS/DABCYL FRET peptide cleavage, 3 h; 0.62% of 370,000 active; inhibition, % at 7 µM; O14672;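 active = inhibition above a per-campaign cutoff equal to the mean of compounds falling between control-based bounds plus 3 SD, cut at about 20% in these data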;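 note: 0% = DMSO wells while the 100% control is not disclosed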
# sPLA2-III inh – Blocks human group III sPLA2 activity. Q9NZ20. QFRET BODIPY PC-A2 liposome hydrolysis, fluorescence. inhibition, % at 12.2 µM. 0.56% of 370,000 active;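 active = inhibition above mean plus 3 SD of compounds lying within the high and low control bounds, cut at about 19% in these data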;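 note: 0% = median of test compound wells and 100% = no enzyme DMSO wells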
# KLK7 zymogen act – activates the human kallikrein-7 zymogen. activation, % at 7 µM. AID 652039. purified proKLK7, EDANS-DABCYL substrate fluorescence; 100% is mature enzyme control, 0% vehicle. 0.9% of 370,000 active. P49862;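 active = activation above the mean of all tested compounds plus 3 SD, computed per campaign excluding outliers beyond control limits, cut at about 13% in these data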
# ADAM10 counter – inhibits human ADAM10 in ADAM17 exosite counter-screen; shares compounds with ADAM17 inh; recombinant ADAM10, EDANS/DABCYL FRET peptide cleavage, 3 h; inhibition, % at 6.95 µM; 47% of 2,900 active; AID 743256;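 active = mean inhibition over the triplicate runs exceeds the activity threshold set in the earlier primary screen, cut at about 20% in these data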;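 note: 0% = DMSO wells and 100% = marimastat wells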
# ADAM17 confirm – confirmation of inhibitors of human ADAM17; shares compounds with ADAM17 inh; recombinant ADAM17, EDANS/DABCYL QFRET peptide cleavage; inhibition, % at 6.95 µM; 65% of 2,900 active;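 active = mean inhibition across replicates above the hit cutoff set in the primary screen, cut at about 8.5% in these data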;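 note: 0% = DMSO wells and 100% = marimastat wells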
# Numbers without * were called inactive; i = inactive; nt = no result given.
SMILES,PLC-gamma1 inh,PLC-beta3 inh,ADAM17 inh,ADAM10 inh,sPLA2-III inh,KLK7 zymogen act,ADAM10 counter,ADAM17 confirm
CCc1ccc(NC(=O)C2=CC(c3ccc(OC)cc3)=NS(=O)(=O)N2C)cc1,0,-8,9.2*,11,-3,-2,24*,15*
Cc1ccc(S(=O)(=O)N(C)C)cc1NC(=O)COC(=O)CCC1CCCCC1,-1,-7,-2,-9,-9,0,nt,nt
COc1ccccc1N(CC(=O)Nc1cccc(C(F)(F)F)c1)S(C)(=O)=O,1,-1,-1,3,-10,0,nt,nt
O=C1CCC[C@H]2Cc3nc4ccccc4cc3C[C@]23CCCN13,-3,-5,-1,-1,-2,nt,nt,nt
N=c1c(C(=O)NCCN2CCOCC2)cc2c(=O)n3ccccc3nc2n1Cc1ccc(F)cc1,-87,-129,-150,i,4,7,nt,nt
CCc1ccc([C@H]2[C@@H]3C(=O)C[C@@H]4C(=O)N(c5ccccc5)C(=O)[C@@H]4[C@@H]3CN2S(=O)(=O)c2ccc(C)cc2)cc1,1,-3,8.7*,10,-39,1,10,10*
O=C(CN1CCOCC1)Nc1ccccc1F,3,-8,9.1*,7,3,0,-2,-1
CCc1ccccc1S(=O)(=O)Cc1ccc(C(=O)NCc2cccs2)o1,-2,1,0,4,-4,0,nt,nt
COc1ccc(-n2c(=S)[nH]c3cc(C(=O)Nc4ccc(F)cc4)ccc3c2=O)c(OC)c1,1,-8,7,4,15,0,nt,nt
CCCN(C(=O)c1cn(CCC)c2ccccc12)c1ccc(Oc2cccnc2)cc1,1,-2,10*,11,-15,0,16,9.1*
Fc1cccc(CCN2C(=S)NC[C@@H]2CC2CCCCC2)c1,7,6,11*,11,7,0,19,7
Cc1ccc(S(=O)(=O)N(C)C)cc1NC(=S)N1CCN(Cc2ccc3c(c2)OCO3)CC1,-3,-6,-5,-6,3,0,nt,nt
CCNC(=O)CSc1nc(-c2ccc(F)cc2)cs1,-2,-6,-4,-2,-2,0,nt,nt
O=C(Nc1ccccc1)C1=C[C@@H](c2ccc(C(F)(F)F)cc2)C[C@@H](OCCCCO)O1,1,-2,0,3,-4,1,nt,nt
CCN(CC)c1ccc(NC(=O)CSc2nc3ccccc3c(=O)n2-c2cc(S(=O)(=O)N(C)C)ccc2C)cc1,0,3,10*,19,2,-1,21*,15*
CN(Cc1ccco1)S(=O)(=O)c1ccc2c(c1)CCN2C(=O)CC(C)(C)C,-3,-4,3,2,-7,1,nt,nt
C#CCNC(=O)C[C@H]1C[C@@]2(C(=O)OC)C(=C[C@H](C(C)(C)C)O[C@@H]2C)N(CCc2ccc(OC)c(OC)c2)C1=O,-3,-1,-4,3,6,0,nt,nt
COc1ccc(Nc2nc(C)c(-c3ccccc3)s2)cc1,-14,-13,9.1*,9,8,0,-16,1
CCSc1ccc([C@@H]2[C@@H]3C(=O)N(CC)C(=O)[C@@H]3[C@]3(C(=O)OC)CCCCN23)cc1OC,-8,-9,-2,6,-13,0,nt,nt
CC(c1cccs1)N(Cc1ccco1)C(=O)Nc1ccc(Cl)c(Cl)c1 (stereo unspecified),3,6,8.6*,10,-4,0,-1,6
CCNc1ccc2noc3c2c1C(=O)c1ccccc1-3,i,i,9.0*,6,-218,-21,-3,5
Cc1ccc(C(=O)OCC(=O)Nc2cc(C(C)(C)C)no2)c(C)c1,1,-8,12*,10,-13,-1,33*,17*
COc1ccc(C)cc1S(=O)(=O)N(CC(=O)N1CCOCC1)Cc1ccccc1,-1,-4,-3,1,4,0,nt,nt
Cc1cccc(N2CCN(S(=O)(=O)c3ccc(S(=O)(=O)N4CCCC4)cc3)CC2)c1C,2,2,0,2,3,1,nt,nt
CC(C)C(NC(=O)c1c(F)cccc1F)C(=O)N1CCN(c2ccccc2F)CC1 (stereo unspecified),-3,-4,-2,2,6,0,nt,nt
SMILES,PLC-gamma1 inh,PLC-beta3 inh,ADAM17 inh,ADAM10 inh,sPLA2-III inh,KLK7 zymogen act,ADAM10 counter,ADAM17 confirm
CN(C)c1nnnn1-c1ccccc1Oc1ncc(C(F)(F)F)cc1Cl,3,2,1,3,-4,1,nt,nt
CCOc1ccc(CCNC(=O)CN2C(=O)c3cccnc3Oc3ccc(Cl)cc32)cc1,7,-7,11*,3,2,0,21*,19*
Cc1ccc(-c2nc3ccc(Cl)cc3n2OC(C)C(=O)O)cc1 (stereo unspecified),0,2,-8,-11,1,0,nt,nt
CCO[C@H]1OC(C(=O)Nc2ccccc2)=C[C@@H](c2csc3ccccc23)[C@@H]1CCCO,5,4,10*,13,-31,0,20,12*
Cc1ccc(-n2nnc3c(=O)n(CC(N)=O)cnc32)cc1,6,0,2,5,3,0,nt,nt
COc1ccc(S(=O)(=O)N(C)C[C@H]2Oc3ccc(NS(=O)(=O)c4ccccc4)cc3CC(=O)N([C@H](C)CO)C[C@@H]2C)cc1,5,3,13*,15,-37,1,-5,-2
COc1cccc(/C=N/NC(=O)CN(CCc2ccccc2)S(=O)(=O)c2ccc(NC(C)=O)cc2)c1,0,-3,11*,4,-16,0,24*,14*
CN(c1ccc(F)cc1)S(=O)(=O)c1ccc(Cl)c(C(=O)Nc2ccncc2)c1,1,-7,-2,-4,0,0,nt,nt
Cn1cc(C(=O)c2ccc(Cl)cc2Cl)cc1C(=O)N/N=C(\N)COc1ccc(Cl)cc1,3,-8,11*,16,-8,-1,22*,16*
O=S(=O)(Nc1ccc(-c2nnc(SCc3ccc(Cl)cc3)o2)cc1)c1ccccc1,0,-3,9.2*,18,-75,0,23*,14*
COc1ccc(OC)c(NC(=O)c2cc(-c3ccc(F)cc3OC(C)C)n[nH]2)c1,-3,-7,8.8*,17,-17,0,11,9.3*

# Compound activity as filed in PubChem BioAssay.
